# Experimental data from PubChem BioAssay.
# Assay: probe aShh binding to arrayed compounds – biochemical, biotinylated probe, 635/667 nm fluorescence, primary screen (AID 1114);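 also: probe is biotin-labelled aShh protein from a stem cell growth factor screen; measures binding of labelled protein to compounds printed on the slide; score merges feature fluorescence at 667 nm with signal-to-noise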
# Details: small-molecule microarray, higher = more signal
row,Compound,composite z-score
1,[N-]=[N+]=NCc1ccccc1[C@@H]1OC(c2ccc(OCCCO)cc2)=N[C@]1(Cc1ccccc1N=[N+]=[N-])C(=O)NCc1ccccc1,-0.221
2,CCOC(=O)C[C@H]1[C@H](OC(=O)c2ccc(-c3ccccc3)cc2)[C@@H](NC(=O)c2ccc3ccccc3c2)c2cc(OCCCO)ccc2N1C(=O)Cc1ccc(OC)cc1,0.151
3,CC(C)NC(=O)[C@@H]1c2ccccc2C(=O)N(Cc2ccccc2Cl)[C@H]1c1ccc(CO)cc1,-0.0769
4,CCCCC(CC)C(O)C1C=CC2C(=O)N(c3ccccc3)C(=O)C2N1Nc1ccccc1 (stereo unspecified),0.108
5,CC(C)C[C@@H]1NC(=O)[C@H]2C[C@@H](C(=O)NCCCCCNC(=O)CS)[C@@H](c3cccc(OCCO)c3)N2C1=O,-0.358
6,CCC[C@@H]1C=C(C(=O)O)[C@H](c2ccc(C)cc2)N1S(=O)(=O)c1ccc(C)cc1,0.0815
7,[N-]=[N+]=NCc1ccccc1[C@H]1OC(c2ccc(OCCCO)cc2)=N[C@@]1(CCS(=O)(=O)c1ccccc1)C(=O)N1CCOCC1,0.356
8,C=CC(COC(C)=O)NS(=O)(=O)c1ccc(Br)cc1 (stereo unspecified),0.0948
9,COCCOC(=O)N1C(=O)[C@@]2(c3cc(C#CCC(C(=O)OC)C(=O)OC)ccc31)[C@H](C(=O)N1CCN(c3ncccn3)CC1)[C@H]1C(=O)O[C@H](c3ccccc3)[C@H](c3ccccc3)N1[C@@H]2c1ccc(OCCO)cc1,-0.2
10,Cc1cc(C)c(C(O)C2C=CC3C(=O)N(c4ccccc4)C(=O)C3N2Nc2ccc(C#N)cc2)c(C)c1 (stereo unspecified),-0.0793
11,Cc1ccc(S[C@]2(C(=O)NC3CC3)CC(=O)N(C3CCCCC3)[C@@H]2c2ccc(CO)cc2I)cc1,-0.304
12,CC(C)CNC(=O)[C@@]1(c2ccc([N+](=O)[O-])cc2)CC(=O)N(CC23CC4CC(CC(C4)C2)C3)[C@@H]1c1ccc(CO)cc1I,-0.0685
13,CC(C)c1ccc(NN2C(C(O)c3c(F)cccc3Cl)C=CC3C(=O)N(c4ccccc4)C(=O)C32)cc1 (stereo unspecified),1.38
14,COCCOC(=O)N1C(=O)[C@@]2(c3cc(C#CCNC(N)=O)ccc31)[C@H](c1ccc(O)cc1)N1[C@H](c3ccccc3)[C@H](c3ccccc3)OC(=O)[C@H]1[C@@H]2C(=O)Nc1nc2ccccc2s1,-0.0626
15,[N-]=[N+]=Nc1ccccc1[C@H]1OC(c2ccc(OCCCO)cc2)=N[C@@]1(CCS(=O)(=O)c1ccccc1)C(=O)O,0.0278
16,CC=CC(O)C1C=CC2C(=O)N(c3ccccc3)C(=O)C2N1Nc1ccc(C(C)C)cc1 (stereo unspecified),0.0469
17,COc1cccc(C(=O)O[C@H]2CC[C@]3(C)C4=C(CCC3C2(C)C)[C@]2(C)CC[C@H]([C@H](C)CCCC(C)C)[C@@]2(C)CC4)c1 (stereo partly specified),-0.138
18,CC(=O)NCCCC[C@@H]1NC(=O)[C@H]2C[C@@H](C(=O)NCCCCCC[N+](C)(C)C)[C@@H](c3cccc(OCCO)c3)N2C1=O,-0.0709
19,CC(C)c1ccc(NN2C(C(O)c3cccc(O)c3)C=CC3C(=O)N(c4ccccc4)C(=O)C32)cc1 (stereo unspecified),0.0588
20,O=C(CS)NCCCCCCNC(=O)[C@H]1C[C@H]2C(=O)N3CCC[C@H]3C(=O)N2[C@H]1c1cccc(OCCO)c1,0.251
21,C=C(C(=O)CC[C@H](OC(C)=O)c1ccc(OCCO)cc1)C(C)C,-0.0157
